Among the data in PubChem BioAssay (EPA / NIEHS) are outcome and AC50 values, retold here.

One may read the AC50 as the midpoint of the concentration-response curve, whichever way the signal moves.

Read-out in assay [1]: Intercellular Adhesion Molecule 1 (ICAM1), ICAM1 (gene 3383)
As to the kind of experiment: BSK_hDFCGF_ICAM1: BioMAP Diversity Plus: hDFCGF Assay for Intercellular Adhesion Molecule 1 (ICAM1) Biomarker Activity (AID 2284287). The conditions noted are these: primary human foreskin fibroblasts. The method, then: BSK_hDFCGF is a cell-based, multiplexed-readout assay that uses foreskin fibroblast, a human skin primary cell, with measurements taken at 24 hours after chemical dosing in a 96-well plate.BSK_hDFCGF_ICAM1 is an assay component measured in the BSK_hDFCGF assay. It measures ICAM-1 antibody related to regulation of gene expression using ELISA technology.Data from the assay component BSK_hDFCGF_ICAM1 was analyzed at the endpoint, BSK_hDFCGF_ICAM1, in the positive analysis fitting direction relative to DMSO as the negative control and baseline of activity. Using a type of binding reporter, gain or loss-of-signal activity can be used to understand protein changes. […]
(§1) The levels of cell surface (or secreted, indicated by the prefix "s") biomarker endpoints were measured by ELISA. Overt cytotoxicity to cells in confluent adherent cultures (all systems other than the BT system) was assessed by measuring total protein levels using sulforhodamine B (SRB) staining in parallel cultures at the time of biomarker measurements, indicated as SRB endpoints. For proliferation assays for adherent cell types, individual cell types are cultured at sub-confluence and relative cell numbers quantified by SRB staining at time points optimized for each system (48 h: 3C and CASM3C systems; 72 h: BT and HDF3CGF systems; 96 h: SAg system). […] Plates were read after 6 h.

Read-out in the next assay: CD40, CD40 (gene 958)
In words: BSK_IMphg_CD40: BioMAP Diversity Plus: IMphg Assay for CD40 Biomarker Activity (AID 2284288). As to conditions: primary human endothelial cells with macrophages. In short, it runs like this: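 Venular endothelial cells co-cultured with macrophages (human primary), CD40 measured by ELISA 24 h after dosing. Positive-direction fit vs DMSO baseline; cytotoxicity tracked by SRB total-protein staining in parallel cultures.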

Read-out in assay [2]: TIMP metallopeptidase inhibitor 2 (TIMP2), TIMP2 (gene 7077)
As to the kind of experiment: BSK_hDFCGF_TIMP2: BioMAP Diversity Plus: hDFCGF Assay for TIMP metallopeptidase inhibitor 2 (TIMP2) Biomarker Activity (AID 2284289). As to conditions: primary human foreskin fibroblasts. In short, it runs like this:
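Primary human foreskin fibroblasts in the hDFCGF system, dosed for 24 h; TIMP-2 level measured by ELISA, fitted in the positive direction against DMSO; cytotoxicity checked in parallel by sulforhodamine B total protein staining.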

Read-out in assay [3]: Interleukin-1 alpha (IL1a), IL1A (gene 3552)
As to the kind of experiment: BSK_IMphg_IL1a: BioMAP Diversity Plus: IMphg Assay for Interleukin-1 alpha (IL1a) Biomarker Activity (AID 2284290). As to conditions: primary human endothelial cells with macrophages. In short, it runs like this:
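Human venular endothelial cells co-cultured with macrophages, IMphg system. IL-1α is measured by ELISA 24 h after dosing and fitted in the positive direction against DMSO. Cytotoxicity is assessed by SRB staining of parallel cultures.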

Read-out in assay [4]: E-selectin (Homo sapiens) (UniProt P16581)
As to the kind of experiment: BSK_IMphg_ESelectin: BioMAP Diversity Plus: IMphg Assay for Eselectin Biomarker Activity (AID 2284291). The conditions noted are these: primary human endothelial cells with macrophages. In short, it runs like this: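 Human venular endothelial cell–macrophage co-culture, E-selectin measured by ELISA 24 h after chemical dosing. Signal fitted in the positive direction against DMSO as negative control and baseline.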

A short description of assay [5]: BSK_IMphg_SRB: Viability Assessment in the BioMAP Diversity Plus: IMphg Assay (AID 2284292).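 Note: measured one day after compound addition.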 The conditions noted are these: primary human endothelial cells with macrophages. In short, it runs like this:
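Human venular endothelial cells with macrophages, 24 h after chemical dosing; total protein by 0.1% SRB staining after 10% TCA fixation, read at 560 nm. Positive-direction fitting versus DMSO baseline.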

Read-out in assay [6]: Macrophage colony-stimulating factor (MCSF), CSF1 (gene 1435)
As to the kind of experiment: BSK_IMphg_MCSF: BioMAP Diversity Plus: IMphg Assay for Macrophage colony-stimulating factor (MCSF) Biomarker Activity (AID 2284293). As to conditions: primary human endothelial cells with macrophages. In short, it runs like this:
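Co-culture of human venular endothelial cells and macrophages, 24 hours of chemical exposure. M-CSF quantified by ELISA, with parallel SRB total-protein staining for cytotoxicity; activity fitted relative to DMSO.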

Read-out in assay [7]: Interleukin-10 (IL10), IL10 (gene 3586)
In words: BSK_IMphg_IL10: BioMAP Diversity Plus: IMphg Assay for Interleukin-10 (IL10) Biomarker Activity (AID 2284294). The conditions noted are these: primary human endothelial cells with macrophages. The method, then:
BSK_IMphg is a cell-based, multiplexed-readout assay that uses venular endothelial cells and macrophages, a human vascular primary cell, with measurements taken at 24 hours after chemical dosing in a microplate: 96-well plate.BSK_IMphg_IL10 is an assay component measured in the BSK_IMphg assay. It measures IL-10 antibody related to regulation of gene expression using ELISA technology.Data from the assay component BSK_IMphg_IL10 was analyzed at the endpoint, BSK_IMphg_IL10, in the positive analysis fitting direction relative to DMSO as the negative control and baseline of activity. Using a type of binding reporter, gain or loss-of-signal activity can be used to understand protein changes. To generalize the intended target to other relatable targets, this assay endpoint is annotated to the 'cytokine' intended target family, where the subfamily is 'interleukins'.
as §1, with “system). SRB was performed by staining cells with 0.1% SRB after fixation with 10% TCA and reading wells at 560 nm.Viability and proliferation of PBMC (T cells) was quantified by Alamar Blue reduction for the SAg and BT systems. […] Then, Alamar Blue (20 uL/well) (Invitrogen, Cat DAL1100) was added for 6 h, and the plates were read with a fluorescence microplate reader at 546/580 nm (excitation/emission).” for “system).”

Assay [8] can be described thus: BSK_IMphg_SRB.Mphg: Macrophage Viability Assessment in the BioMAP Diversity Plus: IMphg Assay (AID 2284295). The conditions noted are these: primary human endothelial cells with macrophages. In short, it runs like this:
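Venular endothelial cells co-cultured with macrophages, read 24 h after dosing. Total protein measured by 0.1% SRB staining after 10% TCA fixation, absorbance at 560 nm. Fitted in positive direction against DMSO baseline.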

Read-out in assay [9]: Thrombomodulin, THBD (gene 7056)
As to the kind of experiment: BSK_LPS_Thrombomodulin: BioMAP Diversity Plus: LPS Assay for Thrombomodulin Biomarker Activity (AID 2284296). As to conditions: primary human HUVEC with PBMC. In short, it runs like this:
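Human umbilical vein endothelial cells co-cultured with PBMC and stimulated with LPS; cell-surface thrombomodulin measured by ELISA 24 hours after compound. Gain or loss versus DMSO; cytotoxicity checked by SRB staining in parallel cultures.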

Where “and” joins values, the source holds several entries; their conditions need not be identical. Equal values may be shown once. The source holds several records for some structures; these can differ, active in one and inactive in another. Calls of active or inactive are those of the source. Rule for the calls: active = hit-call score of the fitted dose curve at least 0.9, where 1 is the maximum; inactive = score below 0.9.

Sequence of E-selectin (Homo sapiens) (P16581 whole entry, looked up): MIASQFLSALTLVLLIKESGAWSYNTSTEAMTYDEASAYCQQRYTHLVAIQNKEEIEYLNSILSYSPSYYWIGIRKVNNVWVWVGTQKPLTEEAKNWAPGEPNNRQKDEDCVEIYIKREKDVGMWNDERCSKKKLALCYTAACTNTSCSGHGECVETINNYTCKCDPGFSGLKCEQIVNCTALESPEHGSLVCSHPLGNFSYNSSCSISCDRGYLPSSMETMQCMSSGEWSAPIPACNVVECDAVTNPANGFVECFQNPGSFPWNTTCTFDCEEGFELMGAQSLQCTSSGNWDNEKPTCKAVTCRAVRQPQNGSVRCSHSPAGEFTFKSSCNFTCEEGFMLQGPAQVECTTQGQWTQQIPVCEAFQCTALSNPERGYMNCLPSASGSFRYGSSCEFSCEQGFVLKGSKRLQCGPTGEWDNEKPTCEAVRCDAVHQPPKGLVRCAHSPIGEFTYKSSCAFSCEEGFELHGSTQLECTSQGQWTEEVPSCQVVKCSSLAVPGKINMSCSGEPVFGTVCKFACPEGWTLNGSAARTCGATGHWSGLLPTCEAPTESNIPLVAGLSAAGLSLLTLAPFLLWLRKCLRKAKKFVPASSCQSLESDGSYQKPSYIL

Turning to `O=S(=O)(O)C(F)(F)C(F)(F)C(F)(F)C(F)(F)C(F)(F)C(F)(F)C(F)(F)C(F)(F)F`, the outcome in assay [1] was “inactive”; with CD40, CD40 (gene 958), “inactive”; in [2], “inactive”; in assay [3], “inactive”; in assay [5], “inactive”; in assay [6], “inactive”. The outcome in assay [8] and in assay [9] was inactive. The AC50 in assay [2] is 30 µM (active) and 8.71 µM (active); in assay [4] it was 30 µM (active) and 38.2 µM (active); in [7], 45.3 µM (active) [middle of 4 runs].

As for `O=C(O)C(F)(F)C(F)(F)C(F)(F)C(F)(F)C(F)(F)C(F)(F)C(F)(F)F`, the outcome in assay [1] was “inactive”; in the assay with CD40, CD40 (gene 958), “inactive”; in assay [2] it was “inactive”; in assay [3] it was “inactive”; in [4], “inactive”; in assay [5], “inactive”. The outcome in assay [6], in assay [7], in [8] and in assay [9] was inactive. For the same compound, the AC50 in assay [7] is 30 µM (active); in [9] it was 0.609 µM (active).
